Hit rate of the full screen: of about 360,000 compounds, about 2,300 (0.64%) were called active. No stated cut-off is given here; in the data, active means inhibition mostly above about 40% (no sharp cut-off); inactive means mostly below about 27%. The entries come from a sample that favours actives as a whole.

For the assay, the target named is Sentrin-specific protease 8 (Homo sapiens) (UniProt Q96LD8). The experiment in a line: human SENP8 protease inhibitors, primary screen, biochemical, fluorescence, Nedd8 protein substrate, uHTS (AID 602440). The conditions noted are these: recombinant SENP8, Nedd8 substrate fluorescence; at 20 µM; hits give high values.
Sentrin-specific protease 8 (Homo sapiens), sequence (Q96LD8 whole entry, looked up): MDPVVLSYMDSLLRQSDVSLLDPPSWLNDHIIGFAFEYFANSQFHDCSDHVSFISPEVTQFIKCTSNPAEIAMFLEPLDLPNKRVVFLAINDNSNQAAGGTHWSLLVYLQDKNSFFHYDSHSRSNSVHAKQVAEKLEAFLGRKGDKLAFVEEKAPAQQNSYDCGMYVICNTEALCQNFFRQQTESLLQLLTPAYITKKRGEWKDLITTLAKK
For the molecule `c1ccc(-c2c[nH]c(-c3ccccc3)c2)cc1`, the inhibition is -22% (inactive).
Take `CC(C)[C@H](NC(=O)N1CC(=O)Nc2ccccc21)C(=O)N[C@@H](Cc1c[nH]c2ccccc12)C(=O)O`: the inhibition was 57.9% (active).
In the case of `CN(C)S(=O)(=O)c1cccc(-c2nn(-c3ccccc3)cc2/C=C2\SC(=S)N(CC(=O)O)C2=O)c1`, the inhibition was 44% (active).
For `Cc1n[nH]c(C)c1S(=O)(=O)N1CCCC(C(=O)Nc2ccc(Br)cc2)C1` (configuration not stated), the inhibition is 13.4% (inactive).
As for `CN(CC(=O)Nc1ccc(F)cc1)C(=O)c1ccc(-c2ccc(Cl)cc2)o1`, the inhibition was -23.1% (inactive).
Under `CC(C)(C)n1c(=O)[nH]c2c(c1=O)CCC2` stands 16.6% (inactive).
`Cn1c(N)c(C(=O)COC(=O)C23CC4CC(CC(C4)C2)C3)c(=O)n(C)c1=O`: the inhibition is 12% (inactive).
Take `CCc1ccc(-c2nnn(Cc3nc4ccccc4s3)n2)cc1`: the inhibition is 14% (inactive).
As to `Cc1ccc(NS(=O)(=O)c2ccc(N/N=C/c3ccccc3OCC(=O)O)c([N+](=O)[O-])c2)c(C)c1`, the inhibition is 49.7% (active).
Under `COc1cc(C(C(=O)NC2CCCC2)N(C(=O)c2ccco2)c2ccccc2C(C)=O)cc(OC)c1OC` (configuration not stated) stands 10.1% (inactive); under `O=S(=O)(c1ccc(-c2ccccc2)cc1)N1CCCC1`, 7.9% (inactive); under `CCCOc1cccc(C(=O)Nc2ccccc2C(=O)N2CCN(C)CC2)c1`, 4.7% (inactive).
`NNC(=O)CNC(c1ccccc1)c1cc(Cl)ccc1NC(=O)c1ccccc1` (configuration not stated): the inhibition is 2.6% (inactive).
On to `COc1ccc(-c2c(C)nn3c(N4CCC(C(=O)N5CCCCC5)CC4)cc(C)nc23)cc1OC`, for which the inhibition was -21.1% (inactive).
Take `COc1cccc(N(CC(=O)NCCSc2ccccn2)S(C)(=O)=O)c1`: the inhibition was 40.3% (active).
`COCCNC(=S)N1CCC(NC(=O)C23CC4CC(CC(C4)C2)C3)CC1`: the inhibition is 8.9% (inactive).
As to `O=P(O)(CP(=O)(c1ccccc1)c1ccccc1)c1ccccc1O`, the inhibition was 41.1% (active).
For the molecule `CCNc1nc(N)nc(Oc2ccc(OCC)nn2)n1`, the inhibition is 6.3% (inactive).
With `O=C(NC(=S)N1CCc2ccccc21)c1ccco1`, the inhibition is 11.3% (inactive).
For `C[C@H]1CN([C@@H](C)CO)C(=O)CCCn2cc(nn2)CO[C@@H]1CN(C)S(=O)(=O)c1ccc(-c2ccccc2)cc1`, the inhibition was 12.7% (inactive).
As for `COc1ccc(C2=NOC(C(=O)NCc3ccco3)C2)cc1OC` (configuration not stated), the inhibition was 7.1% (inactive).
To `Cc1ccc(S(=O)(=O)/N=C2\C=C(NS(=O)(=O)c3ccc(C)cc3)C(=O)c3ccccc32)cc1` belongs 89.9% (active).
Regarding `O=C(NCc1ccco1)/C(=C/c1cccc([N+](=O)[O-])c1)NC(=O)c1ccco1`, the inhibition is 15.2% (inactive).
Turning to `COc1ccc(/C=C2/C(=O)N(c3ccccc3)N=C2C)c(OC)c1`, the inhibition is 53.8% (active).
Under `CCCCN1CC(N2CCN(Cc3cccc(C)c3)CC2)CS1(=O)=O` (configuration not stated) stands 12.1% (inactive); under `CCc1ccccc1NC(=S)Nc1cc(OC)c(NC(=O)C(C)C)cc1OC`, 22.3% (inactive); under `Cc1ccc(N(C(=O)c2ccc(S(=O)(=O)N(C)C)cc2)C2C=CS(=O)(=O)C2)cc1` (configuration not stated), 9.3% (inactive).
For the molecule `CC(C)Cc1nnc(NC(=O)CCC(=O)Nc2ccc3cn[nH]c3c2)s1`, the inhibition was 42.9% (active).
With `Cc1c(NS(=O)(=O)c2cccc(C(=O)Nc3ccc(SC(F)F)cc3)c2)c(=O)n(-c2ccccc2)n1C`, the inhibition was -1.9% (inactive).
To `Oc1ccc(C2Nc3cccc4cccc(c34)N2)cc1` belongs 63.3% (active).
With `COc1ccc(NC(=O)/C(N=Nc2cccc(S(=O)(=O)Nc3ccc(SC(F)F)cc3)c2)=C(\C)O)cc1`, the inhibition is 38.3% (active).
Turning to `CC(C)C(NC(=O)c1c(F)cccc1F)C(=O)NCc1ccncc1` (configuration not stated), the inhibition was -7.7% (inactive).
As for `CCOC(=O)c1ccc(N2C(=O)CC(N(C)Cc3ccccc3)C2=O)cc1` (configuration not stated), the inhibition is 46.8% (active).
Regarding `Cc1cc2c(C)nc(N/N=C/c3ccccc3)nc2o1`, the inhibition was -29.4% (inactive).
Regarding `CC(C)N(C(=O)Cn1cc(S(=O)(=O)CC(=O)N2CCOCC2)c2ccccc21)C(C)C`, the inhibition is 5.7% (inactive).
Consider `O=C1CC(c2ccccc2)=NN1c1ccc([N+](=O)[O-])cc1`, for which the inhibition is 71.2% (active).
As for `CCOC(=O)N1CCN(C(=O)C[C@@H]2C[C@@]3(C(=O)OC)CC(C)(C)CC=C3N(Cc3ccco3)C2=O)CC1`, the inhibition was 26.3% (inactive).
Turning to `CN1CCc2ccccc2C1Cc1ccccc1NC(=O)c1sc2ccccc2c1Cl` (configuration not stated), the inhibition was 53.8% (active).
For `CC(=O)N1CCN(S(=O)(=O)c2cccc(C(=O)NC3CCC(C)CC3)c2)CC1` (configuration not stated), the inhibition is 43.9% (active).
Take `Cc1c(NC(=O)Nc2cccc([N+](=O)[O-])c2)c(=O)n(-c2ccccc2)n1C`: the inhibition is 9.3% (inactive).
Turning to `Cc1noc(C)c1NC(=O)Nc1ccc2c(c1)C(=O)N([C@H](C)CO)C[C@H](C)[C@@H](CN(C)S(=O)(=O)c1cn(C)cn1)O2`, the inhibition is -6% (inactive).
Under `Cc1ccc(NC(=O)CCN2C(=O)c3ccccc3C2=O)cc1C` stands 14.4% (inactive).
In the case of `Cc1ccc(S(=O)(=O)N[C@H](CO)C(C)C)cc1`, the inhibition is 11.7% (inactive).
Consider `CCn1c(CNC(=O)c2cc(OC)c(OC)c(OC)c2)cc2cc(C)ccc21`, for which the inhibition was -19.2% (inactive).
For the molecule `CC(C)C[C@H](NC(=O)N1CC(=O)Nc2ccccc21)C(=O)N[C@H](Cc1ccccc1)C(=O)O`, the inhibition is 28.1% (inactive).
In the case of `O=C(COc1ccccc1)N1CCc2ccccc2C1`, the inhibition is 42.5% (active).
To `O=C1NC(c2ccccc2)CCC1(Cl)Cl` (configuration not stated) belongs 14.1% (inactive).
On to `CC(C)CC(=O)N=C1SC2CS(=O)(=O)CC2N1CCc1ccccc1` (configuration not stated), for which the inhibition is 42% (active).
Under `O=C(NCc1ccco1)/C(=C\c1cccc([N+](=O)[O-])c1)NC(=O)c1ccco1` stands 9.4% (inactive).
For the molecule `COC(=O)c1cc(NC2c3ccccc3C(=O)N2c2ccc(Cl)cn2)cc(C(=O)OC)c1` (configuration not stated), the inhibition was -28% (inactive).
`CC1CCN(c2ccc3c(c2)S(=O)(=O)c2cc(C(=O)O)ccc2C3=O)CC1`: the inhibition is -15.6% (inactive).
Turning to `CCCN=C1NC(=O)C(CC(=O)NCCc2ccc(OC)c(OC)c2)S1` (configuration not stated), the inhibition was 16.5% (inactive).
As for `CC(=O)c1c(N2CCOCC2)nc(=S)n(-c2cc(C)ccc2C)c1C`, the inhibition is 9.8% (inactive).
Turning to `CCN(CC(=O)NC1CCS(=O)(=O)C1)S(=O)(=O)c1ccccc1` (configuration not stated), the inhibition is 3.6% (inactive).
On to `COc1cc(CN2CCCN(C)CC2)c([N+](=O)[O-])cc1OC`, for which the inhibition was 11.8% (inactive).
As for `Cc1ccc2c(=O)cc(C(=O)NCCc3ccc(S(N)(=O)=O)cc3)oc2c1C`, the inhibition is 12.8% (inactive).
With `CCOC(=O)N1CCC(Nc2c(NCCCN3CCN(CC)CC3)c(=O)c2=O)CC1`, the inhibition is 20.5% (inactive).
For `Cc1cc(C)n2nc(C(=O)OCC(=O)N(C)CC(=O)Nc3ccc(F)cc3)nc2n1`, the inhibition is 3.2% (inactive).
`CC(C(=O)NC1CCCC1)N1CCN(S(=O)(=O)c2ccccc2Cl)CC1` (configuration not stated): the inhibition is 7.4% (inactive).
`COc1cc(/C=C/CO)cc(OC)c1O[C@@H]1O[C@H](CO)[C@@H](O)[C@H](O)[C@H]1O`: the inhibition is -20.9% (inactive).
Consider `COc1ccc2[nH]c3c(c2c1)CCN1C(=O)C(CC(=O)NCCc2ccccn2)C[C@H](C(=O)N2CCOCC2)[C@@]31C` (some centres not stated), for which the inhibition was -3.3% (inactive).
With `CC(C)(C)c1cc(P(=O)(c2ccccc2)c2ccccc2)ccc1O`, the inhibition is 20.7% (inactive).
For `O=C(NCCNc1ccccc1[N+](=O)[O-])c1ccccc1F`, the inhibition is 19.2% (inactive).
To `O=C(NCCOc1ccccc1)c1ccccc1F` belongs 5.5% (inactive); to `Cc1cccc(C)c1NC(=O)CNC(=O)C1CCCC1`, 11.2% (inactive); to `O=C(Nc1cc2c3c(c1)C1CCCC1CN3CC1CCCC21)c1ccc([N+](=O)[O-])cc1` (configuration not stated), 40.6% (active).
With `Cc1ccc(-c2nn(-c3ccccc3)cc2/C=C/C(=O)Nc2cccc(S(N)(=O)=O)c2)cc1`, the inhibition is -81.3% (inactive).
Consider `C[C@H]1CN([C@@H](C)CO)C(=O)CCCn2cc(nn2)CO[C@@H]1CN(C)S(=O)(=O)c1ccc(-n2cccn2)cc1`, for which the inhibition is 8.3% (inactive).
Under `COC(=O)CN1C(=O)C(C)(C)Oc2ccc(C(=O)Nc3cccc(OC)c3)cc21` stands 1.3% (inactive); under `Cc1ccc2[nH]cc(CCCN3C(=O)c4ccccc4C3=O)c2c1`, 8.9% (inactive).
Regarding `OC(c1ccccc1)C(CN1CCOCC1)c1ccccc1` (configuration not stated), the inhibition was 9.9% (inactive).
To `OC(COCC1COc2ccccc2O1)CN1CCN(c2ccc(F)cc2)CC1` (configuration not stated) belongs 16.7% (inactive).
On to `CC1CN(C(=O)c2ccccc2NS(=O)(=O)c2cccc([N+](=O)[O-])c2)CC(C)O1` (configuration not stated), for which the inhibition is 4.5% (inactive).
On to `COc1ccc(CCNC(=O)COC(=O)C2CC2C)cc1` (configuration not stated), for which the inhibition was 9.7% (inactive).
Under `CN=C1SC(CC(=O)Nc2ccc(C(=O)O)cc2)C(=O)N1C` (configuration not stated) stands 16.1% (inactive).
Turning to `CCn1c(C)nc2c1C(=O)c1ccccc1C2=O`, the inhibition was 53.2% (active).
For the molecule `CCOC(=O)CNC(=O)/C=C/c1c(Cl)cccc1Cl`, the inhibition is 16.6% (inactive).
Regarding `COc1ccccc1S(=O)(=O)c1c(C)cc(C)[nH]c1=O`, the inhibition is -5.8% (inactive).
Under `Cc1oc2c(C)c3oc(=O)c(CC(=O)N[C@@H](CC(C)C)C(=O)N[C@@H](Cc4ccccc4)C(=O)O)c(C)c3cc2c1C` stands -222% (inactive).
With `O=S(=O)(O)CCN1CCOCC1`, the inhibition was 24.3% (inactive).
Under `CCN1CCC(O)(/C=C/c2ccc(C)cc2)C(C(=O)/C=C/c2ccc(C)cc2)C1` (configuration not stated) stands 16.7% (inactive).
In the case of `CCN(C(=O)CSc1ncnc2sccc12)c1c(N)n(Cc2ccccc2)c(=O)[nH]c1=O`, the inhibition is -25% (inactive).
To `COC(=O)C1=C(C)N(C)C(=S)NC1c1cc(OC)ccc1OC` (configuration not stated) belongs 10% (inactive); to `O=C(CCNC(=O)c1ccc([N+](=O)[O-])cc1)NC1CCCCC1`, 15.8% (inactive); to `CCOc1ccc(NCCC(=O)c2ccc3c(c2)OCO3)cc1`, 37.1% (active).
Turning to `CCOc1cc(NC(=O)Nc2ccccc2)c(OCC)cc1NC(=O)CC`, the inhibition is -0.4% (inactive).
Under `Cc1cccc2nc(CNc3ccc(F)cc3)cn12` stands -86.7% (inactive); under `CCc1ccc(C(=O)NC(=S)Nc2ccccc2N2CCOCC2)cc1`, 30.3% (inactive); under `COc1cc(N2CCCC2)c(OC)cc1/C=C(/C#N)c1cccc(Br)c1`, 75.3% (active).
For `COc1ccc(C2(C)NC(=O)N(CC(=O)c3ccc4c(c3)OCO4)C2=O)cc1` (configuration not stated), the inhibition was -8.5% (inactive).
With `CCCC(O)(c1ccc(OC)cc1)C(CN(C)C)c1ccccc1` (configuration not stated), the inhibition is 10.7% (inactive).
Take `Cc1ccc2nc(Nc3ncc4c(n3)CC(C)(C)CC4=O)nc(C)c2c1`: the inhibition is -28.2% (inactive).

Usually inhibition stands for the relative decrease from the control value, in per cent.
